Test results published in PMC4552634, “A New Set of Chemical Starting Points with Plasmodium falciparum Transmission-Blocking Potential for Antimalarial Drug Discovery” (PLoS ONE, 2015).
In all, about 13,000 compounds went through this assay and about 3,200 (25%) showed an effect of 50% or more. Some of the results follow.

These compounds were tested on P. falciparum stage V gametocytes. Settings: 48 h, 5 µM; inhibitor.
Design: BacTiter-Glo ATP luminescence viability of purified stage V gametocytes in 384-well plates, per cent inhibition versus DMSO

Compound | % Inhibition
CC(C)CC(=O)N1CCNC[C@@H]1C(=O)NCCSCc1c(F)cccc1Cl [TCMDC-141243] | -23.04%
CCNc1cc(C(=O)NC(Cc2ccccc2)C(O)CNC(C)(C)CCCC(C)C)c(F)c(N2CCCS2(=O)=O)c1 (stereo not drawn) [TCMDC-135210] | 12.17%
Nc1ncnc2nc(-c3ccc(F)cc3)cc(-c3ccc(NC(=O)c4ccccc4)cc3)c12 [TCMDC-134854] | -13.72%
CCC(=O)OC(CCN(CC)CC)(c1ccccc1)c1ccccc1 [TCMDC-131415] | 15.82%
CCN1CCC(N(CCCCCCCCc2ccc(C(F)(F)F)cc2)C(=O)Cn2c(CCc3cccc(F)c3F)cc(=O)c3ccccc32)CC1 [TCMDC-141376] | 107.2%
COc1ccc(Nc2nccc(-c3ccc(NC(=O)c4cc5cc(F)ccc5[nH]4)cc3)n2)cc1 [TCMDC-133306] | 23.43%
Cc1ccc(Nc2nccc(Nc3ccc4c(c3)nc(Nc3cc(C(C)(C)C)on3)n4C)n2)cc1S(C)(=O)=O [TCMDC-141889] | 96.33%
CC(=O)N1CCC(C(=O)Nc2ccc(-c3cccc(-c4nc5c(C)cccc5[nH]4)c3)cc2)CC1 [TCMDC-132167] | -9.717%
Cc1cc(Nc2ccncc2)n2nc(C)c(-c3ccc(Cl)cc3)c2n1 [TCMDC-124478] | 102.4%
Cc1cnc(NC(=O)c2cn(-c3ccccc3)nc2-c2cccs2)s1 [TCMDC-124433] | 10.72%
COc1ccc2ccc(F)c(CCN3CCC(NCc4cc5c(cn4)OCCO5)CC3)c2n1 [TCMDC-136226] | 1.241%
Cc1ccc2c(NC(=O)Nc3ccc(N(C)C)cc3)cc(C)nc2c1 [TCMDC-140144] | -85.96%
CC(C)c1ccc(NS(=O)(=O)c2cccc(C(=O)NC3CCN(CC4CCCCC4)CC3)c2)cc1 [TCMDC-136739] | -17.03%
O=C(Nc1cccc(-c2ccc(-c3nc4cc(C(F)(F)F)ccc4[nH]3)s2)c1)c1c[nH]cn1 [TCMDC-136934] | 63.59%
O=C(CSc1ccc(Cl)cc1)NC1CCC(CN2CCC(c3c[nH]c4ccccc34)CC2)CC1 (stereo not shown) [TCMDC-139953] | -2.163%
CCOc1cc(C(=O)N[C@@H](Cc2ccccc2)[C@H](O)CNCc2cc(OC)cc(OC)c2)cc(N2CCCC2=O)c1 [TCMDC-134571] | -29.57%
CC(C)CCNC(=O)c1cnc2c(O)cccc2c1Nc1cccc(NC(=O)c2ccc(F)cc2)c1.O=C(O)C(F)(F)F [TCMDC-139606] | 111.5%
COc1cccc(CN2CCC(CCOC(c3ccccc3)c3ccc(Cl)cc3)CC2)c1O (stereo not drawn) [TCMDC-136040] | -76.2%
CN(C)c1ccc2nc(N)nc(N)c2c1Cl [TCMDC-137862] | -17.95%
CCOC(=O)CCc1cc(F)c(F)c(OC[C@H](O)CNC(C)(C)C(O)c2ccc3ccccc3c2)c1 (stereo partly drawn) [TCMDC-141731] | -25.49%
CCCC(C)N(Cc1ccc(C(C)(C)C)cc1)C(=O)c1cccc(C#N)c1 (stereo not shown) [TCMDC-139784] | -24.96%
O=c1cc(NCCCNCc2cccc(SC(F)(F)F)c2)[nH]c2ccccc12 [TCMDC-139420] | -38.07%
CCOC(=O)c1ccc(N2CCN(c3cc(C)ccc3C)CC2)c(NC(=O)Nc2ccc(Cl)c(Cl)c2)c1 [TCMDC-123849] | 0.9649%
O=C(/C=C/c1ccc(Cl)c(Cl)c1)NCCCCCN1CCCN(C(=O)Nc2cccc(Cl)c2)CC1 [TCMDC-135749] | -36.61%

Compound | % Inhibition
Brc1ccsc1-c1nc(NC2CCN(Cc3ccccc3)CC2)no1 [TCMDC-134188] | 10.75%
Cc1ccc(O)c(-c2cc(C(=O)Nc3ccc(S(=O)(=O)N4CCCCC4)cc3)[nH]n2)c1 [TCMDC-124309] | -24.12%
N#Cc1cccc(NC(=O)c2ccc(S(=O)(=O)NCC3CCCN3CC3CCCCC3)cc2)c1 (stereo not drawn) [TCMDC-133796] | -13.1%
Nc1ccc(-c2nc3cc(C4=N[C@H]5CCCC[C@H]5N4)ccc3o2)cc1[N+](=O)[O-] [TCMDC-137253] | 108.2%
Cc1ccc(NC(=O)c2ccc(CN3CCCN(CC4CCCCC4)CC3)cc2)cc1C [TCMDC-136425] | -18.57%
O=C(Nc1ccc(CCN2CCC(c3nc(COCC(F)(F)F)c(-c4ccccc4)o3)CC2)cc1)c1ccc(F)cc1 [TCMDC-131904] | -33.25%
CN1CCN(c2ccnc3ccc(NC(=O)Cc4ccc(-c5ccncc5)c5ccccc45)cc23)CC1 [TCMDC-139256] | 19.54%
CC(C)c1ccc(CN2CCCCC(NC(=O)c3cc(-c4ccccc4Cl)cs3)C2)cc1 (stereo not shown) [TCMDC-134464] | -27.61%
Cc1nccn1CCNC(=O)CN1CCC2(CCC1=O)CC(=O)c1ccccc1O2 (stereo not shown) [TCMDC-125379] | -42.89%
c1cc2nc(CCCc3nc4ccc(C5=N[C@H]6CCCC[C@H]6N5)cc4[nH]3)[nH]c2cc1C1=N[C@@H]2CCCC[C@@H]2N1 [TCMDC-137234] | -8.612%
CCN(CC)CCN(Cc1ccc(-c2ccc(C(F)(F)F)cc2)cc1)C(=O)Cn1c(CCc2ccc(F)c(F)c2F)nc(=O)c2cccnc21 [TCMDC-141002] | 20.31%
CC(C)n1nc(C(=O)N2CCN(c3ccccc3)CC2)c2ccccc2c1=O [TCMDC-124333] | 78.8%
Cc1[nH]c(C)c(-c2ccc(OCc3cc(C(F)(F)F)cc(C(F)(F)F)c3)nc2)c(=O)c1Cl [TCMDC-135814] | 52.24%
CN(C)Cc1ccc(-c2ccc(NC(=O)c3ccc4c(=O)n(Cc5ccccc5)cnc4c3)cc2)cc1 [TCMDC-132361] | 121.5%
Cc1ccc(-n2cc(CNCCc3ncc(C)[nH]3)c(-c3ccc(F)cc3)n2)cc1 [TCMDC-124685] | 44.13%
COc1ccc(N2CCc3c(-c4cccc5cnccc45)cc(C)nc32)c(C)c1 [TCMDC-136362] | -0.3846%
O=C(Nc1ccc(Cl)c(C(F)(F)F)c1)NC1CCN(CCCCCNC(=O)C2CC2c2ccc(Cl)c(Cl)c2)CC1 (stereo not shown) [TCMDC-136260] | 59.16%
CC(C)S(=O)(=O)N1CCN(Cc2ccc3c(c2)nc(NC(=O)c2ccsc2)n3C[C@H](O)c2ccccc2)CC1 [TCMDC-138569] | -9.312%
N#Cc1ccc(N(CCCO)Cc2ccccc2C(F)(F)F)cc1C(F)(F)F [TCMDC-134689] | 3.655%
Cc1cc(N[C@@H](Cc2ccccc2)C(=O)NCCOc2ccccc2)nc(NCCc2ccccn2)n1 [TCMDC-134748] | 75.62%
Cc1cc(-c2ccc(CNCc3ccsc3)cc2)ccc1S(=O)(=O)NCCN1CCCC1 [TCMDC-132292] | 94.64%
COc1ccc2c(c1)nc(CN=C(N)N)n2Cc1ccc(Cl)cc1 [TCMDC-142042] | 28.73%
Cc1cc(OCCCN2CCC(NS(=O)(=O)c3cc(Br)c(Cl)s3)CC2)c2ccccc2n1 [TCMDC-136280] | -17.93%
CN1CCN(Cc2cccc(-c3ccc4c(Nc5ccc(Oc6cccnc6)cc5)ccnc4c3)c2)CC1 [TCMDC-138489] | 97.22%

Compound | % Inhibition
Cc1ccc(-n2cc(CNCC3CCN(CCO)CC3)c(-c3ccc(F)cc3)n2)cc1 [TCMDC-124689] | 28.13%
NCc1cccc(-c2ccccc2CNC2CCN(Cc3ccccc3)CC2)c1 [TCMDC-140467] | 102.5%
CC(C)n1c(C(C)(C)C)cc2c3c(N)nc(N)nc3ccc21 [TCMDC-137311] | 32.82%
O=C(Nc1ccc(Cl)cc1)c1ccc(CN2CCCN(CC3CCCCC3)CC2)cc1 [TCMDC-136400] | -37.54%
COc1ccc(CNC2CCN(c3ccc(NC(=O)c4cccc(Cl)c4)cc3)CC2)cc1OC [TCMDC-124658] | -12.9%
CN(C)CCCn1cc(C(=O)OC2CC3CCC(C2)N3C)c2cc(-c3ccccc3)ccc21 (stereo not shown) [TCMDC-139094] | 100.6%
O=C(CCCCCc1ccccc1)NC1CCC(CN2CCC(c3c[nH]c4ccccc34)CC2)CC1 (stereo not shown) [TCMDC-139952] | 95.36%
O=C(/C=C/c1cc(F)c(F)cc1F)N1CCC(CN2CCC(c3c[nH]c4ccccc34)CC2)CC1 [TCMDC-140383] | -20.73%
O=C(COc1cccc([N+](=O)[O-])c1)Nc1ccc(-c2nc3ccccc3[nH]2)cc1 [TCMDC-123683] | 43.84%
Cc1ccc(C)c2sc(N(CCCn3ccnc3)C(=O)C=Cc3cccs3)nc12 [TCMDC-124923] | 12.01%
COc1ccc2c(c1)S(=O)(=O)N=C(N1CCCC1c1ccc(Cl)c(Cl)c1)N2C (stereo not shown) [TCMDC-134209] | 3.235%
O=C(Cn1c(CCc2cccc(F)c2F)cc(=O)c2ccccc21)N(CCN1CCCCC1)Cc1ccc(-c2ccc(C(F)(F)F)cc2)cc1 [TCMDC-141142] | -28.19%
Cc1ccc(CCNCC(O)c2cccc(C(F)(F)F)c2)cc1 (stereo not drawn) [TCMDC-131447] | 15.63%
COCCN1CCC(N(CC2(O)CCN(c3ccc(C(F)(F)F)cc3)CC2)C(=O)Cn2c(SCc3cccc(F)c3F)cc(=O)c3ccccc32)CC1 [TCMDC-141629] | 101.7%
CN1CCC(C(=O)Nc2cccc(-c3ccc(-c4nc5ccc(F)cc5[nH]4)cc3)c2)CC1 [TCMDC-132185] | 12.21%
CC(Cc1ccc(NS(=O)(=O)c2ccc(CC(C)NCCc3cccc(Cl)c3)cc2)cc1)NCCc1cccc(Cl)c1 (stereo not drawn) [TCMDC-139797] | 48.75%
CN(C)Cc1cccc(-c2ccc(Nc3nccc(NCC(O)c4ccccc4)n3)cc2)c1 (stereo not shown) [TCMDC-136470] | 73.29%
CC1(C)N=C(N)N=C(N)N1OCCc1ccc2ccccc2c1 [TCMDC-131755] | -0.2663%
Cc1ccc(C(C)C)c(Oc2ccc3nc(N)nc(N)c3c2)c1 [TCMDC-135559] | -10.97%
COc1ccc(CNCCc2cccs2)cc1-c1ccc(OC)c(S(=O)(=O)NCCN2CCCC2)c1 [TCMDC-132476] | 71.75%
O=C(NCCNc1ccnc2cc(Cl)ccc12)c1ccccc1F [TCMDC-125232] | -18.32%
O=C(Nc1ccc(Br)cc1)c1cc(Br)ccc1NS(=O)(=O)c1ccc(C(F)(F)F)cc1 [TCMDC-139752] | 29.13%
